Assay results reported in PubChem BioAssay (NCATS).
Results filed as inconclusive are left out. The source made the active and inactive calls. Calls follow the shape of the dose curve; as a rule, active = well fitted cell-killing curve with a large enough effect; inconclusive = small, poorly fitted or top-dose-only effect, or effect the other way; inactive = flat fitted curve, though single readings scatter.

Assays:
Test in all cases: Primary qHTS to identify gynecologic anti-cancer compounds using libraries of approved drugs and bioactive compounds (AID 1345084); also: nearly all actives have a fitted effect of over 55% in size
Hek293T = details: Gynecologic cancer cell panel viability, ATPlite luminescence, 48 h, control line for the selectivity index; series mostly up to 57.5 µM
How it was run: (§1)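 Luminescence from the ATPlite ATP-monitoring reagent indicates viable cell number; lower signal means cytotoxicity. Cells received compound 16 h after seeding and were exposed for 48 h across five concentrations.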

JEG-3 = details: Gynecologic cancer cell panel viability, ATPlite luminescence, 48 h; series mostly up to 57.5 µM
How it was run: as §1

OV90 = details: Gynecologic cancer cell panel viability, ATPlite luminescence, 48 h; series mostly up to 57.5 µM
How it was run: as §1

PA-1 = details: Gynecologic cancer cell panel viability, ATPlite luminescence, 48 h; series mostly up to 57.5 µM
How it was run: as §1

SKOV3 = details: Gynecologic cancer cell panel viability, ATPlite luminescence, 48 h; series mostly up to 57.5 µM
How it was run: as §1

Tov-21-G = details: Gynecologic cancer cell panel viability, ATPlite luminescence, 48 h; series mostly up to 57.5 µM
How it was run: as §1

Tov112D = details: Gynecologic cancer cell panel viability, ATPlite luminescence, 48 h; series mostly up to 57.5 µM
How it was run: as §1
% is scaled to controls: 0 for no effect and ±100 for the full control effect.

C=C1C(=O)OC2/C=C(\C)CC/C=C(\C(=O)O)CC/C=C(\C)CCC12 (stereo not given)
inactive: Potency (Hek293T) | Potency (JEG-3) | Potency (OV90) | Potency (PA-1) | Potency (SKOV3) | Potency (Tov-21-G) | Potency (Tov112D)

COc1ccccc1[C@@H]1C2=C(CC(C)(C)CC2=O)Nc2n[nH]c(C(F)(F)F)c21
inactive: Potency (Hek293T) | Potency (JEG-3) | Potency (OV90) | Potency (PA-1) | Potency (SKOV3) | Potency (Tov-21-G) | Potency (Tov112D)

C[C@]12CC[C@@H]3c4ccc(O[C@@H]5O[C@H](C(=O)O)[C@@H](O)[C@H](O)[C@H]5O)cc4CC[C@H]3[C@@H]1CCC2=O
inactive: Potency (Hek293T) | Potency (JEG-3) | Potency (OV90) | Potency (PA-1) | Potency (SKOV3) | Potency (Tov-21-G) | Potency (Tov112D)

Cc1cc(O)cc(Oc2cc(C)c(C(=O)O)c(O)c2)c1
inactive: Potency (Hek293T) | Potency (JEG-3) | Potency (OV90) | Potency (PA-1) | Potency (SKOV3) | Potency (Tov-21-G) | Potency (Tov112D)

CC1OC(O[C@H]2[C@@H](O)C[C@@]3(C)C([C@H](O)C[C@]4(C)C3CC=C3C5CC(C)(C)CC[C@]5(C(=O)OC5OC(CO)C(O)C(O)C5OC5OCC(OC6OCC(OC7OCC(O)C(O)C7O)C(O)C6O)C(OC6OCC(O)(CO)C6O)C5O)CC[C@]34C)[C@]2(C)CO)C(O)C(O)C1O (stereo not given in full)
inactive: activity change, negative = cytotoxicity (Hek293T) -2% [at 6.55 µM] | activity change, negative = cytotoxicity (JEG-3) -1.46% [at 6.55 µM] | activity change, negative = cytotoxicity (OV90) 3.36% [at 6.55 µM] | activity change, negative = cytotoxicity (PA-1) 2.16% [at 6.55 µM] | activity change, negative = cytotoxicity (SKOV3) -0.54% [at 6.55 µM] | activity change, negative = cytotoxicity (Tov-21-G) -10.9% [at 6.55 µM] | activity change, negative = cytotoxicity (Tov112D) 7.32% [at 6.55 µM]

CC1(C)CC[C@]2(C(=O)O)CC[C@]3(C)C(=CCC4[C@@]5(C)C[C@H](O)[C@H](O[C@@H]6OC[C@H](O)[C@H](O)[C@H]6O)[C@@](C)(CO)C5CC[C@]43C)[C@@H]2C1 (stereo not given in full)
inactive: Potency (Hek293T) | Potency (JEG-3) | Potency (OV90) | Potency (PA-1) | Potency (SKOV3) | Potency (Tov-21-G) | Potency (Tov112D)

CO[C@@H]1COCC[C@@H]1N[C@@H]1CC[C@@](C(=O)N2CCc3ncc(C(F)(F)F)cc3C2)(C(C)C)C1
inactive: Potency (Hek293T) | Potency (JEG-3) | Potency (OV90) | Potency (PA-1) | Potency (SKOV3) | Potency (Tov-21-G) | Potency (Tov112D)

Cn1c(=O)c2nc(/C=C/c3cccc(Cl)c3)n(C)c2n(C)c1=O
inactive: Potency (Hek293T) | Potency (JEG-3) | Potency (OV90) | Potency (PA-1) | Potency (SKOV3) | Potency (Tov-21-G) | Potency (Tov112D)

C[C@]1(OC(=O)/C=C/c2ccccc2)C[C@H](O)[C@]2(O)C=CO[C@@H](O[C@@H]3O[C@H](CO)[C@@H](O)[C@H](O)[C@H]3O)C12 (stereo not given in full)
inactive: Potency (Hek293T) | Potency (JEG-3) | Potency (OV90) | Potency (PA-1) | Potency (SKOV3) | Potency (Tov-21-G) | Potency (Tov112D)

CC1(CO)CC[C@]2(C(=O)O[C@@H]3O[C@H](CO)[C@@H](O)[C@H](O)[C@H]3O)CC[C@]3(C)C(=CCC4[C@@]5(C)CC[C@H](O[C@@H]6O[C@H](C(=O)O)[C@@H](O)[C@H](O)[C@H]6O)C(C)(C)C5CC[C@]43C)C2C1 (stereo not given in full)
inactive: activity change, negative = cytotoxicity (Hek293T) 11.3% [at 11.6 µM] | activity change, negative = cytotoxicity (JEG-3) 10.8% [at 11.6 µM] | activity change, negative = cytotoxicity (OV90) 2.36% [at 11.6 µM] | activity change, negative = cytotoxicity (PA-1) 28.3% [at 11.6 µM] | activity change, negative = cytotoxicity (SKOV3) 13% [at 11.6 µM] | activity change, negative = cytotoxicity (Tov-21-G) 6.77% [at 11.6 µM] | activity change, negative = cytotoxicity (Tov112D) 9.6% [at 11.6 µM]

CCCC1=CC2=C(CO1)C(=O)C(C)(OC(=O)c1c(C)cc(OC)cc1O)C(O)C2 (stereo not given)
inactive: Potency (Hek293T) | Potency (JEG-3) | Potency (OV90) | Potency (PA-1) | Potency (SKOV3) | Potency (Tov-21-G) | Potency (Tov112D)

Clc1ccc2c(c1)C1=NCCN1c1c(-c3noc(C4CC4)n3)ncn1-2
inactive: Potency (Hek293T) | Potency (JEG-3) | Potency (OV90) | Potency (PA-1) | Potency (SKOV3) | Potency (Tov-21-G) | Potency (Tov112D)

Cc1ncc([N+](=O)[O-])n1CC(O)CN1CCOCC1 (stereo not given)
inactive: Potency (Hek293T) | Potency (JEG-3) | Potency (OV90) | Potency (PA-1) | Potency (SKOV3) | Potency (Tov-21-G) | Potency (Tov112D)

CC(=O)c1c(O)cc2c(c1C)C(=O)CC(O)C2 (stereo not given)
inactive: Potency (Hek293T) | Potency (JEG-3) | Potency (OV90) | Potency (PA-1) | Potency (SKOV3) | Potency (Tov-21-G) | Potency (Tov112D)

COC(=O)CC[C@@H](C)[C@H]1CC[C@H]2[C@@H]3CC(=O)[C@H]4C[C@H](OC(C)=O)CC[C@]4(C)[C@H]3CC[C@]12C
inactive: Potency (Hek293T) | Potency (JEG-3) | Potency (OV90) | Potency (PA-1) | Potency (SKOV3) | Potency (Tov-21-G) | Potency (Tov112D)

c1ccc(Cc2ncc3c(n2)CCNCC3)cc1
inactive: Potency (Hek293T) | Potency (JEG-3) | Potency (OV90) | Potency (PA-1) | Potency (SKOV3) | Potency (Tov-21-G) | Potency (Tov112D)

COc1cc([C@@H]2Oc3c(OC)cc(CCCO)cc3[C@@H]2CO[C@@H]2O[C@H](CO)[C@@H](O)[C@H](O)[C@H]2O)ccc1O
inactive: Potency (Hek293T) | Potency (JEG-3) | Potency (OV90) | Potency (PA-1) | Potency (SKOV3) | Potency (Tov-21-G) | Potency (Tov112D)

C=C1CCC2C(C)(CO[C@@H]3O[C@H](CO)[C@@H](O)[C@H](O)[C@H]3O)C(O)CCC2(C)C1C(=O)CC1=CCOC1=O (stereo not given in full)
inactive: Potency (Hek293T) | Potency (JEG-3) | Potency (OV90) | Potency (PA-1) | Potency (SKOV3) | Potency (Tov-21-G) | Potency (Tov112D)

C[C@@H]1CC[C@]2(C)C(C[C@@H](O)[C@H](O)[C@]23CO3)[C@@]1(C)CCc1ccoc1 (stereo not given in full)
inactive: Potency (Hek293T) | Potency (JEG-3) | Potency (OV90) | Potency (PA-1) | Potency (SKOV3) | Potency (Tov-21-G) | Potency (Tov112D)

CC1C(=O)CC2C3C(O)CC(C(=O)O)C12CC3(C)C (stereo not given)
inactive: Potency (Hek293T) | Potency (JEG-3) | Potency (OV90) | Potency (PA-1) | Potency (SKOV3) | Potency (Tov-21-G) | Potency (Tov112D)
